Records with an inconclusive call do not appear. Unmarked numbers belong to inactive results. Activity calls are given as the source filed them. Calls follow the shape of the dose curve; as a rule, active = well fitted cell-killing curve with a large enough effect; inconclusive = small, poorly fitted or top-dose-only effect, or effect the other way; inactive = flat fitted curve, though single readings scatter.
test system: Es-2; test: Primary qHTS to identify gynecologic anti-cancer compounds using libraries of approved drugs and bioactive compounds (AID 1345084); details: Gynecologic cancer cell panel viability, ATPlite luminescence, 48 h; series mostly up to 57.5 µM; also: nearly all actives have a fitted effect of over 55% in size
Procedure, shortened: (§1)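 Cell viability after 48 h drug treatment, ATPlite luminescence readout; five doses.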
% is scaled to controls: 0 for no effect and ±100 for the full control effect; potency is read from the fitted curve at half-maximal effect.

| Structure (SMILES) | Potency |
| --- | --- |
| C[C@]12CC[C@H](O)C[C@H]1CC[C@@H]1[C@@H]2[C@H](O)C(=O)[C@]2(C)[C@@H](c3ccc(=O)oc3)CC[C@]12O | 89.1 nM (active) |
| CC[C@H]1C2CC3[C@@H]4N(C)c5ccccc5[C@]45C[C@@H]([C@H]2[C@H]5O)N3[C@@H]1O | inactive |
| CC(=O)OC[C@]12C[C@H](OC(=O)CC(C)C)C(C)=C[C@H]1O[C@@H]1[C@H](O)[C@@H](OC(C)=O)[C@@]2(C)[C@@]12CO2 | 100 nM (active) |
| CC1=C[C@H]2O[C@@H]3C[C@H]4OC(=O)/C=C/C=C/C(=O)OCC/C(C)=C/C(=O)OC[C@@]2(CC1)[C@]4(C)[C@]31CO1 | 25.1 nM (active) |
| CC1CCCC(=O)CCC/C=C/c2cc(O)cc(O)c2C(=O)O1 (stereo not drawn) | inactive |
| O=C(OC[C@H]1O[C@@H](Oc2ccc(O)cc2CO)[C@H](O)[C@@H](O)[C@@H]1O)c1ccccc1 | inactive |
| CC(=O)OC[C@]12C[C@H](O)C(C)=C[C@H]1O[C@@H]1[C@H](O)[C@@H](O)[C@@]2(C)[C@]12CO2 | 6310 nM (active) |
| CC[C@H]1C[C@@H]2CC[C@@H](O2)[C@@H](C)C(=O)O[C@H](CC)C[C@H]2CC[C@H](O2)[C@H](C)C(=O)O[C@@H](C)C[C@@H]2CC[C@@H](O2)[C@@H](C)C(=O)O[C@H](CC)C[C@H]2CC[C@H](O2)[C@H](C)C(=O)O1 | 501 nM (active) |
| CC(=O)OC[C@]12C[C@H](O)C(C)=C[C@H]1O[C@@H]1[C@H](O)[C@@H](OC(C)=O)[C@@]2(C)[C@]12CO2 | 199 nM (active) |
| CO[C@H]1[C@H](O)[C@H](O[C@H]2CC[C@]3(C=O)C4CC[C@]5(C)[C@H](C6=CC(=O)OC6)CC[C@]5(O)C4CC[C@@H]3C2)O[C@@H](C)[C@@H]1O (stereo partly drawn) | 100 nM (active) |
| C[C@H]1O[C@@H](n2cnc3c(N)ncnc32)C[C@@H]1O | inactive |
| CO[C@H]1[C@@H](O)[C@@H](C)O[C@@H](O[C@@H]2C=C3C(OC(C)=O)CC4(O)C(CC[C@]5(C)[C@@H](C6=CC(=O)OC6)CC[C@]45O)[C@@]3(C)CC2)[C@@H]1O (stereo partly drawn) | 447 nM (active) |

test system: HeLa; test: as above; details: Gynecologic cancer cell panel viability, ATPlite luminescence, 48 h; series mostly up to 57.5 µM
Procedure, shortened: as §1

| Structure (SMILES) | Potency | activity change, negative = cytotoxicity |
| --- | --- | --- |
| CCC(C)/C=C(C)/C=C/C1=CC2=C(Cl)C(=O)C(C)(OC(C)=O)C(=O)C2=CO1 (stereo not drawn) | inactive | – |
| COC1CC(O[C@H]2CC[C@]3(C)C4CC[C@]5(C)[C@@H](C6=CC(=O)OC6)[C@@H](OC(C)=O)C[C@]5(O)C4CC[C@@H]3C2)OC(C)C1O (stereo partly drawn) | 891 nM (active) | – |
| C[C@H]1O[C@@H](O[C@H]2CC[C@]3(C=O)C4CC[C@]5(C)[C@@H](C6=CC(=O)OC6)CC[C@]5(O)[C@@H]4CC[C@]3(O)C2)C[C@@H](O)[C@@H]1O (stereo partly drawn) | 126 nM (active) | – |
| CC1=CC2OC3[C@H](O)C[C@@](C)([C@]34CO4)[C@@]2(CO)[C@H](O)C1=O (stereo partly drawn) | 25100 nM (active) | – |
| COC1CC(O[C@H]2CC[C@@]3(C)C(CCC4C3CC[C@]3(C)[C@@H](C5=CC(=O)OC5)CC[C@]43O)C2)OC(C)C1O (stereo partly drawn) | 141 nM (active) | – |
| CC(C)(C)[C@]1(O)C[C@@H]2OC(=O)C[C@@]23C(=O)O[C@@H]2OC(=O)[C@@H](O)[C@]213 | inactive | – |
| OCc1nnc2n1-c1ccc(Cl)cc1C(c1ccccc1Cl)=NC2 | inactive | – |
| CN[C@@H]1C[C@H]2O[C@@](C)([C@@H]1OC)n1c3ccccc3c3c4c(c5c6ccccc6n2c5c31)C(=O)NC4 | 282 nM (active) | – |
| COC1CC(O[C@H]2CC[C@]3(C=O)C4CC[C@]5(C)[C@@H](C6=CC(=O)OC6)CC[C@]5(O)[C@@H]4CC[C@@H]3C2)OC(C)C1O[C@@H]1O[C@H](CO)[C@@H](O[C@@H]2O[C@H](CO)[C@@H](O)[C@H](O)[C@H]2O)[C@H](O)[C@H]1O (stereo partly drawn) | 398 nM (active) | – |
| CO[C@@H]1C[C@H](O[C@H]2CC[C@@]3(C)C(CCC4C3CC[C@]3(C)[C@@H](C5=CC(=O)OC5)[C@@H](OC(C)=O)CC43O)C2)O[C@H](C)[C@@H]1O[C@H]1O[C@H](CO[C@@H]2O[C@H](CO)[C@@H](O)[C@H](O)[C@H]2O)[C@@H](O)[C@H](O)[C@H]1O (stereo partly drawn) | 1580 nM (active) | – |
| CO[C@H]1C[C@H](O[C@H]2CC[C@@]3(C)C(=CCC4C3CC[C@]3(C)[C@@H](C5=CC(=O)OC5)CC[C@]43O)C2)O[C@@H](C)[C@@H]1O[C@@H]1O[C@H](CO[C@@H]2O[C@H](CO)[C@@H](O)[C@H](O)[C@H]2O)[C@@H](O)[C@H](O)[C@H]1O (stereo partly drawn) | – | 1.26% [at 11.6 µM] |
